# Rows were chosen to be rich in hits. Some 1.5% of all compounds tested hit in one or more screens of this group.
# Akt phos inh – Akt phosphorylation inhibition; Neuro2A IGF-stimulated pAkt S473 HTRF, 20 min; hits give low values; activity change, % for hits at 50 µM; hit rate 0.32% among 360,000; AID 651550; in the data active = activity change below about -80%; inconclusive = mostly about -51% to -80%
#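 Neuro2A cells (4,500/well, DMEM with 0.5% FBS) were treated with compound at a single 50 µM final concentration, stimulated with 6 nM IGF for 20 min at 37 °C, and lysed. Phospho-Akt Ser473 was read by HTRF as 665/615 ratio ×10^4.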
# BRCA1 expr up – activators of BRCA1 expression; Potency, µM (top dose mostly 46.1 µM), usual class: activators; hit rate 1.1% among 380,000; MCF7-BRCA1-FFLuc reporter, luminescence, 48 h; response scale: scaled: vehicle 0%, 10 µM genistein 100%; also: nearly all actives have a fitted effect of over 80% in size
#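 MCF7-BRCA1-FFLuc cells, 2000/well in phenol-red-free MEM, attached 2 h then treated 48 h at 37 C. Luciferase luminescence read 15 min after reagent; normalized to genistein maximum activation (10microM) and DMSO, concentration-response fitted.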
# PINK1 expr mod – modulators of PINK1 expression. Potency, µM (top dose mostly 76.6 µM), most hits filed as activators. hit rate 0.2% among 410,000. PINK1 immunofluorescence, high-content cytometry, 24 h. AID 624263; active = well fitted activation curve with a large enough effect; inconclusive = small, poorly fitted or top-dose-only effect; cell line not stated here; also: nearly all actives have a fitted effect of over 65% in size
#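 Compound titrations (5 concentrations, 24 h) on a stable cell line; DMSO and CCCP controls. Endpoint: fixed-cell PINK1 immunofluorescence with mitochondrial, cell and nuclear markers, scanned by microplate cytometer.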
# TCR activator – activators of T cell receptors; primary human leukocytes, anti-CD3, IL-2 HTRF, 48 h; Potency, µM (series often up to 9.22 µM), most hits filed as activators; 330,000 tested, under 10 active
#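 IL-2 release read by HTRF sandwich (Eu cryptate donor, d2 acceptor, 665 nm emission) after 48 hr exposure of primary human leukocytes to compound together with anti-CD3 beads in the absence of co-stimulatory signals.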
# A number is an active result; . = inactive; ? = inconclusive; / = no result given; [ ] = remark or other dose. Unless noted, calls follow the shape of the dose curve; as a rule, active = well fitted curve in the direction sought with a large enough effect; inconclusive = small, poorly fitted or top-dose-only effect, or another doubt; inactive = no such curve, though single readings can be large; an effect the other way counts as inactive or inconclusive.
SMILES,Akt phos inh,BRCA1 expr up,PINK1 expr mod,TCR activator
Cc1nccc(-c2cccc(N/N=C(\C#N)C(=O)c3ccccc3)c2)n1,.,.,.,.
CCOC(=O)c1ccc(NC(=O)Cn2nc(SC)c(S(=O)(=O)c3ccc(Cl)cc3)c2N)cc1,/,.,17.8µM,/
CCOC(=O)c1cc([N+](=O)[O-])sc1NC(=O)c1ccc(S(=O)(=O)N2CC3(C)CC2CC(C)(C)C3)cc1 (centres undefined),.,.,2.5µM,.
CCOc1cccc(OCCCCN2CCOCC2)c1,-108.2%,.,.,.
O=C(CCS(=O)(=O)c1ccc(Br)cc1)N1CCN(Cc2ccccc2)CC1,-109%,.,.,.
O=C(CN1C(=O)C2(SCC(=O)N2c2ccc(F)c(F)c2)c2ccccc21)Nc1cccc(Cl)c1 (centres undefined),/,.,?,/
CC(=O)c1ccc(OCc2cc(C(=O)N3CC[C@@H]4CCCC[C@H]4C3)no2)cc1,.,3.2µM,.,.
O=C(NCCc1nnc2n1CCN(Cc1ccccn1)CC2)c1ccc(F)cc1,/,/,.,/
COc1ccc(/C=C/c2cccc[n+]2C)c(O)c1,.,.,.,/
CCn1c(SCC(=O)c2ccccc2)nnc1-c1cnccn1,.,10µM,.,.
COc1ccc(OC)c(-c2csc(N(C)C(=O)c3ccco3)n2)c1,.,.,.,.
COC(=O)CSc1nnc(-c2ccc(NS(=O)(=O)c3ccccc3)cc2)o1,-111%,.,.,.
CCN1CCCC1CNCc1cc2ccc(SC)cc2nc1-c1cc(OC)ccc1OC (centres undefined),/,/,.,/
c1ccn(-c2ccc(-c3ccn[nH]3)cc2)c1,.,5µM,.,.
COc1cc2nc(N3CCN(C)CC3)nc(NC(C)C)c2cc1OC,/,.,.,/
CCOc1ccc(N=C(/C(C(=O)C(=O)N2CCOCC2)=C(/O)c2ccccc2)c2ccccc2)cc1,.,11µM,.,.
Cc1ccccc1NC(=O)CSc1nnc(-c2cccc(Cl)c2)o1,/,/,.,/
O=C(CCSc1ccccc1)Nc1nc2c(s1)CCCC2,.,11µM,.,.
CC(=O)c1ccc(F)c(-c2cc(C)cc3c2OC(CNC(=O)c2cnc4ccccn4c2=O)C3)c1 (centres undefined),/,/,.,/
O=C(NC1CCCc2ccccc21)c1cnn2c1NC(=C1CC1)C=C2C(F)F (centres undefined),/,.,.,/
CCc1ccc(NCc2cc3cc4c(cc3n(CC(=O)Nc3cccc(OC)c3)c2=O)OCO4)cc1,/,.,.,/
c1ccn2c(SCc3cn4ccsc4n3)nnc2c1,.,5µM,.,.
Cc1ccc(S(=O)(=O)Nc2ccccc2CNc2ccc(Br)cn2)cc1,.,.,15.8µM,.
O=C(/C=C/c1ccccc1[N+](=O)[O-])Nc1ccccc1,.,7.1µM,.,.
COc1ccc(O)c(CN2CCC3(CCC(CNC(=O)c4ccco4)O3)CC2)c1 (centres undefined),/,/,.,/
SMILES,Akt phos inh,BRCA1 expr up,PINK1 expr mod,TCR activator
CCN(CC)c1ccc2cc(-c3nc(-c4cc5ccccc5oc4=O)cs3)c(=O)oc2c1,.,.,32µM,.
Oc1ccc(/C=N/Nc2ccccc2)cc1,.,.,.,.
O=C(Nc1ccccc1Cl)NC1CCCCCCC1,.,14.1µM,.,.
COC(=O)[C@@H]1CCCN1Cc1ccc2c(c1)CN(Cc1coc3ccccc3c1=O)CCO2,/,/,.,/
O=C(Cc1cccs1)Nc1nc2c(s1)CCCC2,.,4µM,.,.
O/N=C1\CCc2cc(Cl)ccc21,-102.0%,.,.,.
CCCCOc1ccc(N2C(N)=NC(N)=NC23CCCCC3)cc1,.,.,.,.
CCN(C(=O)Nc1cn(CC(C)C)c(=O)c2ccccc12)c1cc(C)ccc1C,/,.,.,/
Cc1nn(-c2ccc(N3CCCC3)nn2)c(C)c1CCC(=O)Nc1ccc(F)c(Cl)c1,/,/,.,/
N=c1ccn(Cc2ccc(Cl)c(Cl)c2)cc1,.,.,39.8µM,.
COc1ccc(NC(=O)CSc2nnc(-c3cccs3)n2-c2ccccc2)cc1,-107.2%,.,.,.
Cn1c(SCC(=O)c2ccccc2)nnc1-c1cnccn1,.,.,.,.
c1cncc(CSc2ccc(-c3ccc4c(c3)OCO4)nn2)c1,.,5.6µM,.,.
CCN(CC)c1ccc(C(=O)Nc2ccccc2)cc1[N+](=O)[O-],.,10µM,.,.
CN(c1ccccc1)S(=O)(=O)c1ccc(Cl)c(C(=O)Nc2ccc(-c3nc4ccccc4[nH]3)cc2)c1,.,.,11µM,.
CCOC(=O)Cn1c(=NC(=O)c2ccc([N+](=O)[O-])s2)sc2ccccc21,.,.,25µM,.
CCCS(=O)(=O)NCc1c(C)ncc2c1CCN(C(=O)c1cccc(Cl)c1F)C2,/,/,.,/
CCN1CCS/C1=C\C=C\C1=[N+](CC)CCS1,.,.,14µM,.
Cc1cccc(C)c1NC(=O)c1c[nH]c2ccccc12,.,3.5µM,.,.
COc1ccc(CC(=O)Nc2ccc(-c3nnc(-c4ccccc4)o3)cc2)cc1OC,-118%,.,.,/
CCN(CC)c1ncnc2c1cnn2Cc1ccc(C)cc1,.,.,.,.
COC(=O)C[C@H](NC(=O)Cn1cnc(C(=O)Nc2ccc(C)c(C)c2)n1)C(=O)OC,.,.,.,.
COc1ccc(C(CC(=O)Nc2nccs2)n2cccc2)cc1 (centres undefined),.,6.3µM,.,.
CC(NC(=O)c1cc(F)ccc1F)c1nnc2n1CCN(Cc1ccccc1O)CC2 (centres undefined),/,/,.,/
O=C(/C=C/c1cccs1)NCc1ccccc1,.,14.1µM,.,.
SMILES,Akt phos inh,BRCA1 expr up,PINK1 expr mod,TCR activator
Cc1cc(C(=O)OC(C)C(=O)Nc2nc(-c3ccccc3)cs2)c(C)o1 (centres undefined),.,.,/,/
Cc1ccc(C(=O)N2CCOc3ccc(CN4CCN(Cc5ccccn5)CC4)cc3C2)cc1,/,/,.,/
Cc1ccc(OCC(=O)N2CCc3ccccc3C2)c(C)c1,.,.,.,.
CCCCCc1nc(-c2nonc2N)no1,-120%,.,.,.
CC1CCN(C(=O)CCc2nnc(-c3ccccc3)o2)CC1,.,13µM,.,.
CCN(CC(=O)Nc1ccc2c(c1)OCCO2)C(=O)c1ccc(Cl)cc1Cl,.,1.8µM,.,.
N#C/C(C(=O)c1ccccc1)=C1/CCCN1,.,.,.,.
Cc1ccc(NC(=O)C(=O)NNC(=O)c2cccs2)cc1,.,.,.,.
C=CCn1c(N)c(C(=O)Nc2ccccc2OC)sc1=S,.,.,.,.
COc1cccc(N2CCN(c3cnc4ccccc4n3)CC2)c1,.,2µM,.,.
COc1cccc(CN2CCC3(CC2)c2ccccc2[C@@H](NC(=O)c2ccccc2)[C@@H]3O)c1O,/,/,.,/
Cc1cccc(NC(=O)CC2CCC2)c1,.,?,.,.
COc1ccc(C(=O)NCCN2Cc3cc(C)ccc3OC(C)C2)c(OC)n1 (centres undefined),/,/,.,/
COc1cc2c(cc1NC(=O)COc1ccccc1OC)oc1ccccc12,.,.,14.1µM,/
CC(C)N1CCC(=NNC(=O)c2cccs2)CC1,.,8.9µM,.,.
C[C@@H]1CN(Cc2ccc3c(c2)CN(Cc2nc(-c4ccccc4)cs2)CCO3)C[C@H](C)O1,/,/,.,/
CS(=O)(=O)c1ccc(-c2ccc3c(c2)CC(CNC(=O)C2(N4CCOCC4)CCCCC2)O3)cc1 (centres undefined),/,/,.,/
CC(C)C(=O)Nc1nc(-c2ccc([N+](=O)[O-])cc2)cs1,.,?,.,.
Cc1nn(C)cc1C(C)NC(=O)c1cc(COc2c(F)cccc2F)on1 (centres undefined),.,.,.,.
CCS(=O)(=O)N1CCCC(C(=O)NC2CCCC2)C1 (centres undefined),.,.,.,.
CCSc1ncnc2sc3c(c12)CCC3,.,.,.,.
